Screening data: PubChem BioAssay, National Center for Advancing Translational Sciences (NCATS)
A selection: hits, their analogues and other compounds. The true share with any hit is near 20%.
Pf growth 96h = P. falciparum growth inhibition at 96 hours. P. falciparum luciferase reporter growth, 96 h. 320,000 compounds, 6.9% hits. Potency, µM (doses to about 28.7 µM), for inactives: at the highest dose activity change, negative = inhibition, most hits filed as inhibitors. AID 504834; also: potency is read from the fitted curve at half-maximal effect; % is scaled to controls: 0 for no effect and ±100 for the full control effect
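Cell-based qHTS: luciferase-tagged P. falciparum in erythrocytes (2% hematocrit, 0.05% parasitemia final) incubated with compounds for 96 hours, 37 C, 5% CO2; luciferase detection reagent then added and luminescence measured.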
HCMV inh = inhibitors of human cytomegalovirus; HFF cells, HCMV-luciferase reporter, 72 h; hits give low values; activity change, negative = inhibition, % at 57.5 µM; 410,000 compounds, 4.5% hits; AID 1259415; in the data active = activity change below about -60%; inconclusive = no clear call, values can overlap the other calls; inactive = above about -39%; also: % is scaled to controls: 0 for no effect and ±100 for the full control effect
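Human foreskin fibroblasts infected with luciferase-reporter HCMV at MOI 1 PFU/cell, compounds at two doses. Luciferase measured 72 h post infection; normalized to buffer-only basal and Salinomycin (10uM) controls.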
CHX counter = counter-screen hit for Shiga toxin inhibitors, cycloheximide. cell reporter, cycloheximide protein synthesis inhibition counterscreen. max response, %. 300,000 compounds, 12% hits. AID 2314; in the data active = max response mostly above about 13%, no sharp cut-off; inactive = mostly below about 14%; also: read at 38.3 µM for the half of the compounds with a filed dose; 0% is about no effect
Pf growth 48h = P. falciparum growth inhibition at 48 hours (one generation) | Potency, µM (highest dose often 28.7 µM), for the others: top-dose activity change, negative = inhibition, actives largely listed as inhibitors | 310,000 compounds, 5.9% hits | P. falciparum luciferase growth in erythrocytes, 48 h; also: potency is read from the fitted curve at half-maximal effect; % is scaled to controls: 0 for no effect and ±100 for the full control effect
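Firefly luciferase activity from engineered P. falciparum reports growth; inhibitors lower the luminescent signal. Cultures contained 2% hematocrit erythrocytes at 0.1% final parasitemia.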
Shiga inhibitor = blocks Shiga toxin action in Vero cells. Vero cells, Shiga toxin protein synthesis inhibition reporter. inhibition, % at 38.7 µM. 290,000 compounds, 9.2% hits. AID 2315; in the data active = inhibition mostly above about 28%, no sharp cut-off; inactive = mostly below about 43%; also: 0% is about no effect
* = called active by the depositor; i = inactive; ? = inconclusive; / = no result given; + = active, no number; [ ] = dose if it differs, or a comment. Unless noted, calls follow the shape of the dose curve; as a rule, active = well fitted inhibition curve with a large enough effect; inconclusive = small, poorly fitted or top-dose-only effect, or another doubt; inactive = no such curve, though single readings can be large or run the other way.

SMILES | Pf growth 96h | HCMV inh | CHX counter | Pf growth 48h | Shiga inhibitor
Cn1nnnc1SCCCNCc1ccccc1OCc1ccccc1Cl | / | -63.3* | -11.1 | / | -9.3
Cc1ccc(S(=O)(=O)NCC2CCC(C(=O)NCc3cccs3)CC2)cc1 (configuration not stated) | 10.4µM* | -17.8 | -2.9 | -0.7% | -5.9
Cc1ccc(S(=O)(=O)c2cc3cc(C(=O)Nc4ccc(C)cc4C)ccc3oc2=O)cc1 | / | 17.7 | / | / | /
COc1ccc(NC(=O)Nc2ccccc2SC)cc1OC | ? | -0.9 | 19.7* | 87.1% | 47.9*
CN1C(=O)C(Cc2c[nH]c3ccccc23)C(=O)N(C)C1=O | / | / | 5.2 | -22.3% | -9.6
COc1cc(CN2CCN(S(=O)(=O)c3ccc(NC(C)=O)cc3)CC2)cc(OC)c1OC | / | -105.8* | / | / | /
Clc1cccc(CSc2ccc(-c3cccs3)nn2)c1 | / | 26.7 | / | / | /
O=C(CCCCCN1C(=O)CCC1=O)Nc1ccc(Cl)c(C(F)(F)F)c1 | / | -64.1* | 14.4 | 47.4% | 26.5
COc1ccc(S(=O)(=O)N(CC(=O)Nc2ccccc2Cl)Cc2ccccc2)cc1 | / | -24.7 | / | / | /
COc1ccc(OC)c(NC(=O)CNC(c2ccccc2)c2ccccc2)c1 | 9.28µM* | -19.6 | 4.5 | 11.7µM* | 18.4
CC(=O)Nc1sc2c(c1C(N)=O)CCN(Cc1ccccc1)C2 | 29.1% | -21.3 | -1.1 | 1.3% | 20.9
CCOC(=O)c1nnn(CC(=O)Nc2cc(C)cc(C)c2)c1C(=O)OCC | / | 12.4 | / | / | /
COc1ccc(C2c3ccc4ccccc4c3Oc3ncn(CCN4CCOCC4)c(=N)c32)cc1OC (configuration not stated) | 13.1µM* | 37.8 | -2.9 | 9.28µM* | -16.0
CCN(CC)CCNC(=O)c1ccc(NC(=O)c2cccc(S(=O)(=O)N3c4ccccc4CC3C)c2)cc1 (configuration not stated) | -25.1% | -28.5 | -2.0 | 15.8% | -22.3
Cc1cccc(-c2noc(-c3ccc(N4CCCC4)c([N+](=O)[O-])c3)n2)c1 | / | -74.2* | / | / | /
O=[N+]([O-])c1cccc(-c2nc(-c3ccccc3)no2)c1 | -65.2% | 99.1 | 16.4 | 263.9% | 49.4*
N/C(=N\OC(=O)Cc1ccc(-c2ccccc2)cc1)c1cccnc1 | 2.7% | -16.3 | 13.7 | 1.6% | 3.7
COC(CNC(=O)C1CCN(C(=O)c2cc3oc(C)cc3n2Cc2c(F)cccc2Cl)CC1)OC | -0.6% | -67.2* | -3.0 | ? | 13.0
CCn1c2ccccc2c2cc(CN3CCN(S(=O)(=O)Cc4ccccc4)CC3)ccc21 | 17.5% | 5.7 | -1.4 | ? | -15.3
COc1ccc(-c2csc(C(C)(O)c3cccc(OC)c3)n2)cc1 (configuration not stated) | / | -65.3* | / | / | /
c1ccc(-c2csc(Cc3nnc4n3CCCCC4)n2)cc1 | 14.9% | 1.7 | 1.2 | 21.3% | 7.4
Cc1ccc(NC(=O)c2cc(=O)c3ccccc3o2)c(C)c1 | 3.4% | -32.0 | 2.1 | 76.4% | -3.6
CC(=O)N1CCOCCOCCN(C(C)=O)CCOCCOCC1 | 19.9% | 21.0 | 6.7 | 34.7% | 3.4
Cc1ccc(NC(=O)c2cccc(NC3=NC4CS(=O)(=O)CC4S3)c2)cc1 (configuration not stated) | 29.8% | -15.5 | -0.4 | -3.7% | 24.9
O=C1CCN(CCc2ccccc2)CCN1C(CSc1ccc(Br)cc1)Cc1ccccc1 (configuration not stated) | / | / | -2.3 | / | -4.3
SMILES | Pf growth 96h | HCMV inh | CHX counter | Pf growth 48h | Shiga inhibitor
CCOC(=O)Cc1csc(NC(=O)c2ccncc2)n1 | 33.5% | -19.1 | -4.4 | 31.2% | 7.4
Cc1ccc(C(=O)Nc2nccs2)s1 | 80.3% | 48.6 | 59.1* | 131.0% | 92.4*
Cc1nonc1C1CCCN1Cc1cn[nH]c1-c1ccc2c(c1)OCO2 (configuration not stated) | ? | ? | 1.0 | 6.0% | -5.9
CS(=O)(=O)c1ccc2nc(NC(NC(=O)c3ccco3)(C(F)(F)F)C(F)(F)F)sc2c1 | 15.7% | -36.0 | -5.8 | -5.5% | -16.1
O=[N+]([O-])c1ccc(/C=C/c2nc3ccc([N+](=O)[O-])cc3[nH]2)cc1 | -16.7% | -28.7 | 33.2* | 4.15µM* | 91.3*
CCn1c(N)nc2c1c(=O)n(C)c(=O)n2C | 216.5% | 7.4 | -3.2 | 19.3% | -8.0
C[C@H]1[C@@H](NS(=O)(=O)c2ccc3ccccc3c2)CC[C@@]23CCCN2C(=O)CCC[C@@H]13 | / | -21.0 | / | / | /
O=C(/C=C/c1cccc(Cl)c1)NCCc1ccccc1 | 0.0% | -22.6 | 65.3* | 42.1% | 106.8*
Cc1cccc(-n2cnc3cc(C(=O)NC4CCCCCC4)ccc32)c1 | / | -29.7 | / | / | /
NC(=O)c1ccccc1NC(=O)CCCN1C(=O)CCC1=O | / | -11.7 | -1.5 | 28.8% | -9.4
CCOc1ccc(NC(=O)/C=C/c2ccccc2)c([N+](=O)[O-])c1 | 8.28µM* | 36.6 | 25.2* | 9.28µM* | 28.9
Cc1nc2ccccc2n1CC(O)Cn1c(C(F)(F)F)nc2ccccc21 (configuration not stated) | 13.9% | 13.6 | -2.5 | ? | -3.5
O=C(NCc1cccnc1)c1ccc(-c2cc3ccccc3oc2=O)cc1 | ? | -66.1* | 38.7* | 41.1% | 67.1*
CC(C)(C)c1ccc(C(=O)NNc2ncccc2-n2cccc2)cc1 | ? | -60.2* | 7.8 | ? | 13.9
COc1ccc(OC)c(CCNC(=O)c2csc3c2CCCCC3)c1 | / | -62.3* | / | / | /
CCOc1ccc(/C=N/NC(=O)c2ccc(F)cc2)cc1CN1CC2CC(C1)c1cccc(=O)n1C2 (configuration not stated) | 18.2% | 1.2 | / | 5.22µM* | /
COc1ccc(NC(=O)c2ccc3ccccc3c2)cc1 | ? | 131.0 | 36.7* | 286.8% | /
CCN=c1scc(-c2ccc(F)cc2)n1/N=C/c1ccccn1 | -67.5% | -88.4* | 47.9* | 139.0% | 82.1*
Cn1c(N)c(Sc2ccc(F)cc2)c(=O)n(C)c1=O | -12.3% | ? | -1.9 | -26.6% | -8.7
CC[C@]12c3[nH]c4cc(CCC(=O)N(C)C)ccc4c3CCN1C(=O)[C@@H](CC(=O)NC(C)(C)C)C[C@@H]2C(=O)N1CCN(C(=O)c2ccco2)CC1 | / | 58.5 | / | / | /
N/C(=N\OC(=O)Cc1ccccc1)c1cccc(Br)c1 | 8.4% | ? | 10.7 | 36.2% | 47.6*
Cc1ccc2[nH]cc(CCNC(=O)Nc3ccccc3)c2c1 | ? | -30.5 | 12.5* | / | -8.5
CCC(C)Sc1ccc([C@@H]2[C@H]3C(=O)N(CC)C(=O)[C@H]3[C@]3(C(=O)OC)CCCCN23)cc1 (some centres not stated) | 3.29µM* | 15.3 | / | 2.62µM* | /
COc1cccc(C(=O)Nn2cnnc2)c1 | ? | -18.6 | 11.1* | 20.6% | 34.3
O=C(Cc1cccs1)Nc1nnc(SCc2cccc3ccccc23)s1 | 0.0% | 29.8 | -4.8 | 16.2% | 0.5
SMILES | Pf growth 96h | HCMV inh | CHX counter | Pf growth 48h | Shiga inhibitor
O=S(=O)(c1ccc(SCc2ccccc2)nc1)N1CCCC1 | -21.2% | -39.6 | / | -0.7% | /
Cc1nc2ccc(NC(=O)Cc3cccs3)cc2s1 | -29.6% | 63.9 | 29.4* | i | 59.6*
COC(=O)c1ccc(/C=C/C(=O)O)cc1 | 83.6% | -28.6 | -0.6 | 33.6% | -0.7
O=C(/C=C/[C@H]1O[C@@H](n2cnc3c(NC(=O)c4ccccc4)ncnc32)[C@H](O)[C@@H]1O)NCCCN1CCCC1=O | / | -19.9 | / | / | /
Nc1c(S(=O)(=O)c2cccs2)c2nc3ccccc3nc2n1/N=C/c1cccc(O)c1 | / | -102.7* | -1.2 | ? | 5.1
CC(C)Cn1c(/C=C/c2ccco2)nc2ccccc21 | ? | 11.5 | 19.1* | 17.6% | 33.3
O=C(/C=C/[C@H]1O[C@@H](n2cnc3c(NC(=O)c4ccccc4)ncnc32)[C@H](O)[C@@H]1O)NC1CCCCC1 | / | -11.4 | / | / | /
